Consider 92 molecules from PubChem BioAssay AID651813 (National Center for Advancing Translational Sciences (NCATS), 2012).

About 1,100 (52%) of roughly 2,100 compounds were called active. Inconclusive results (about 27%) are left out. So high a share suggests a set chosen from earlier hits. Some of the results follow. Values without a mark were called inactive. The call rests on the fitted dose curve; in most records, active means well fitted inhibition curve with a large enough effect; inconclusive means small, poorly fitted or top-dose-only effect; inactive means no such curve, though single readings can be large or run the other way.
Potency means the concentration at half of the fitted maximal effect.

DNA dC->dU-editing enzyme APOBEC-3G (Homo sapiens), sequence (Q9HC16 whole entry, looked up): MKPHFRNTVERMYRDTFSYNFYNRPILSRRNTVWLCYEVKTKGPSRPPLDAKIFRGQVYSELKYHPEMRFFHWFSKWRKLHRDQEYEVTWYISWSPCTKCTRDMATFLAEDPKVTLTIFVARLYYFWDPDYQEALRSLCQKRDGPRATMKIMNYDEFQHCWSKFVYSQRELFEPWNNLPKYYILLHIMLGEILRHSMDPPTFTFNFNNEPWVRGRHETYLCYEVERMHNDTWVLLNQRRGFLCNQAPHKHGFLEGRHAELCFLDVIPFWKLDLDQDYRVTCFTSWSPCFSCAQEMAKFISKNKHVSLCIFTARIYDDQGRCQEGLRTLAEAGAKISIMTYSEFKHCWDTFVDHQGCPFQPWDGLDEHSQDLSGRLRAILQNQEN

The experiment addresses DNA dC->dU-editing enzyme APOBEC-3G (Homo sapiens) (UniProt Q9HC16). Put plainly: qHTS for inhibitors of Vif-A3G interactions: Cherry picks counterscreen.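 Further: hits raise yellow fluorescence by blocking Vif-driven A3G-eYFP degradation; nearly all actives have a fitted effect of over 70% in size.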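 On max response: max response given as percent of control signal.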 Particulars: HeLa A3G-eYFP + Vif (tagged APOBEC3G with the HIV-1 protein that degrades it), eYFP fluorescence, 24 h. An outline of the steps: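 Readout is eYFP fluorescence (488 nm excitation, 500-530 nm emission) measured on Acumen Explorer after 24 h compound exposure, several concentrations, at 37 deg C. Cells: HeLa stably co-expressing Vif and C-terminally eYFP-tagged A3G; MG132 positive control.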
On the technique in general: Quantitative high-throughput screening tests each substance at several concentrations.
As for `CC1(C)Cc2nc3sc4c(=O)n(CC(=O)NCc5ccccc5)cnc4c3cc2CO1`, the Potency is 3.96 µM (active).
Still for that read-out and setting: to `O=C(COC(=O)c1ccc(NS(=O)(=O)c2cccs2)cc1O)NCc1ccccc1` belongs 4.44 µM (active).
As for `CCCSc1nnc(N2C(=O)C(O)=C(C(=O)c3ccco3)C2c2ccccc2F)s1` (configuration not stated), the max response is -7.3%.
For `Cc1ccc(NC(=O)CSc2n[nH]c(-c3ccccn3)n2)cc1`, the max response is -4.16%.
Turning to `Cc1ccc(C)c2nc3sc(C(=O)N4CCOCC4)c(N)c3cc12`, the Potency is 17.7 µM (active).
The same measure, in the same setting: to `N#CC1=C(N)Oc2cc(N)ccc2C1c1ccccc1F` (configuration not stated) belongs 9.94 µM (active).
Still for that read-out and setting: next, `O=C(N/N=C/c1ccc(Cl)cc1)c1cc2c(s1)-c1ccccc1CC2`: 7.04 µM (active).
Same read-out and setting: next, `CCOC(=O)c1[nH]c(C)c(C(=O)Nc2ccccc2F)c1C`: 3.53 µM (active).
For `O=C1Nc2ccc(Br)cc2C12NNc1ccccc1O2` (configuration not stated), the Potency was 15.8 µM (active).
In the case of `N#Cc1cc2ccccc2nc1SCC(=O)Nc1ccccc1N1CCOCC1`, the max response is -5.1%.
Consider `CCCOc1ccc(N)cc1N`, for which the max response is -27.6%.
`COc1cccc2sc(Nc3nc(-c4cc5ccccc5oc4=O)cs3)nc12`: the Potency was 3.96 µM (active).
In the case of `O=C1OC(/C(=C\Nc2cc(Cl)ccc2O)[N+](=O)[O-])c2ccccc21` (configuration not stated), the max response is 4.09%.
The same measure, in the same setting: to `CCOC(=O)c1c(NC(=O)CSc2nc3ccc(OC)cc3[nH]2)sc2c1CC(C)(C)NC2(C)C` belongs -23%.
As for `COc1ccc2[nH]cc(/C=C/c3cc[n+](C)cc3)c2c1`, the Potency is 9.2 µM (active).
For the molecule `CN(C)c1ccc(/C=C/c2ccnc3ccccc23)cc1O`, the Potency is 20.6 µM (active).
Same read-out and setting: to `COc1ccc(-c2ccc3c(c2)S(=O)(=O)c2cccc(C(=O)NCc4cccc(OC(F)(F)F)c4)c2C3=O)cc1OC` belongs 3.26 µM (active).
On to `N#CC1=C(N)Oc2cc(N)ccc2C1c1cccc(F)c1` (configuration not stated), for which the Potency is 4.98 µM (active).
For `COc1ccc2ccccc2c1C1NC(=O)c2ccccc2N1` (configuration not stated), the Potency was 4.98 µM (active).
On the same count and under the same terms, next, `Cc1ccc(C(=O)c2cc([N+](=O)[O-])ccc2N2CCN(C)CC2)cc1`: 7.04 µM (active).
On the same count and under the same terms, next, `COc1ccc2c(c1)N(C)/C(=C/c1cccc[n+]1C)S2`: 17.7 µM (active); `CCOc1ccccc1Nc1nnc(-c2cc3cc(OC)ccc3oc2=O)s1`: 5.17 µM (active).
With `CCOC(=O)Cn1c(=O)c(-c2cc(Br)ccc2N)nc2ccccc21`, the Potency is 8.2 µM (active).
Take `NC(=O)c1cccc(-c2ccnc3c2CC(C(=O)NCc2ccco2)O3)c1` (configuration not stated): the Potency is 17.7 µM (active).
Same read-out and setting: to `COc1cccc(/C=N/NC(=O)c2[nH]nc3c2CCc2ccccc2-3)c1` belongs 5.59 µM (active).
Consider `CCC(=O)OCc1cnc(C)c2oc(=O)c(C(=O)Nc3ccccc3C(F)(F)F)cc12`, for which the max response is -2.09%.
`CN1/C(=C/C=C(/C#N)C(N)=O)C(C)(C)c2ccccc21`: the Potency is 9.94 µM (active).
With `COc1ccc(COc2cc(-c3cccc(OC)c3)nc3ccc(NC(=O)c4ccc(OC)cc4)cc23)cc1`, the Potency was 3.53 µM (active).
On the same count and under the same terms, next, `COc1ccc(-c2csc(-c3ccc(O)cc3)n2)cc1`: 5.59 µM (active); `CCN(CC)c1ccc(/C=N/NC(=O)c2ccco2)cc1`: 8.86 µM (active).
`COc1ccc(C(=O)/C=C2/c3ccccc3CC(C)(C)N2C)cc1`: the Potency is 12.5 µM (active).
Still for that read-out and setting: to `CC1(C(=O)NCc2ccccc2)Cc2c(-c3cccc(C(N)=O)c3)ccnc2O1` (configuration not stated) belongs 6.27 µM (active); to `O=[N+]([O-])c1ccc(N2CCN(Cc3ccccc3)CC2)c2c1no[n+]2[O-]`, 12.5 µM (active); to `Cc1cc(N)cc(C)c1-c1c(Br)cc(N)cc1Br`, 8.86 µM (active).
Turning to `COc1cc(C(=O)OCC(=O)Nc2ccc(N3CCOCC3)cc2)ccc1OCC(C)C`, the max response was 8.76%.
Regarding `COC(=O)CCC(=O)NC(=S)Nc1sc(C)c(C)c1C(N)=O`, the Potency is 0.886 µM (active).
For the molecule `Cc1ccc(S(=O)(=O)c2cc3ccccc3oc2=Nc2ccc3c(c2)OCO3)cc1`, the max response is 12.1%.
Regarding `NNC(=O)c1cc2sccc2s1`, the max response was 2.94%.
Consider `CCN(CC)c1ccc(/C=C/C(=O)c2ccc(Br)cc2)cc1`, for which the max response is 26.9%.
`CCN(CC)c1ccc2cc(-c3nnc(-c4ccccc4)o3)c(=O)oc2c1`: the max response is 49.6%.
Still for that read-out and setting: next, `O=C(Nc1nc2ccccc2s1)c1ccc([N+](=O)[O-])o1`: -24.2%.
With `CCn1c2ccccc2c2cc(NC(=O)CNCc3ccccc3OC)ccc21`, the Potency is 6.27 µM (active).
On to `CCCCn1c(N)c(N(CC(C)C)C(=O)Cc2ccc(S(=O)(=O)N3CCOCC3)s2)c(=O)[nH]c1=O`, for which the Potency is 18.4 µM (active).
On the same count and under the same terms, to `Cc1ccc(C(=O)CSc2nc(-c3ccccc3)ccc2C#N)cc1` belongs 10.3 µM (active).
On the same count and under the same terms, to `CCOC(=S)SCC(=O)N1CCc2cc(OC)ccc2C1C1C(=O)CCCC1=O` (configuration not stated) belongs 14 µM (active); to `C=CCN1C(=O)/C(=C2/Sc3ccc(OC)cc3N2CC)SC1=S`, 11.6 µM (active).
Same read-out and setting: to `CCN1C(=O)/C(=C/C=C2\N(CC)c3cc(S(=O)(=O)N(C)C)ccc3N2c2ccccc2)SC1=S` belongs 1.12 µM (active).
Regarding `Cn1c(=O)c2c(nc(NC3CCCC3)n2C)n(C)c1=O`, the max response was -1.35%.
On to `Cc1ccc(NC(=O)/C(C#N)=C\c2ccc(-c3ccc(Cl)cc3)o2)c(C)c1`, for which the Potency is 5.8 µM (active).
The same measure, in the same setting: to `Cc1cccc2cc3c(N)c(C(=O)Nc4ccc(N5CCOCC5)cc4)sc3nc12` belongs 14 µM (active).
Still for that read-out and setting: next, `Cc1cc(/C=C/c2ccnc3ccccc23)ccc1N`: 18.4 µM (active); `CN(C)c1ccc(/C=C/c2cc[n+](C)cc2)cc1`: 12.5 µM (active); `CCOC(=O)N1CCN(C(=O)c2cc(-c3ccc(OCC)cc3)nc3ccccc23)CC1`: 7.04 µM (active).
Still for that read-out and setting: to `CN(C)c1ccccc1-c1cc(NC=O)c2ncc(-c3cccc(C(F)(F)F)c3)n2c1` belongs 12.5 µM (active); to `Cc1ccc(N=C2NC(=O)/C(=C/c3cccn3C)S2)cc1`, 14 µM (active); to `COc1ccc2o/c(=N/NC(=O)c3cccs3)c(C(N)=O)cc2c1`, 12.5 µM (active).
As for `COc1cc(C=C2C(=O)c3ccccc3C2=O)cc(OC)c1OC`, the max response is -6.19%.
Regarding `CC(=O)c1cc(NC(=O)c2ccc(C)cc2)c(=O)oc1/C=C/N(C)C`, the Potency was 14.6 µM (active).
Same read-out and setting: next, `Cc1ccc(NC(=O)C(=Cc2ccc(C(=O)O)cc2)C(=O)Nc2ccc(C)cc2C)c(C)c1`: 7.04 µM (active); `Cc1cc(NC(=O)NC(=O)c2ccccc2NC(=O)C(C)N)ccc1Oc1ncc(Br)cn1` (configuration not stated): 0.444 µM (active).
The same measure, in the same setting: to `Cc1ccc(NC(=O)/C=C/c2ccc([N+](=O)[O-])s2)cc1` belongs 5.17 µM (active); to `Cc1cccc(C)c1OCCNC(=O)C(=O)NCc1ccco1`, 2.8 µM (active).
For `CN(C)c1ccc(Nc2nc3ccccc3n3nnnc23)cc1`, the max response is -13.6%.
Take `O=[N+]([O-])c1cc(O)c2ncccc2c1`: the max response is -9.81%.
On to `S=C(NCc1ccco1)Nc1ccc(Cl)cn1`, for which the max response is -10.1%.
In the case of `O=c1[nH]c(NCc2ccco2)nnc1Cc1ccccc1Cl`, the Potency is 15.8 µM (active).
Same read-out and setting: next, `Cc1nc(C)c(C(=O)OCC(=O)Nc2ccccc2SCC#N)s1`: 15.8 µM (active).
For `COc1ccc(OC)c(NC(=O)Cn2cnc3onc(-c4ccc(Cl)cc4)c3c2=O)c1`, the max response was 9.98%.
In the case of `Cc1c(C(=O)Nc2cccnc2)oc2ccc(Br)cc12`, the Potency is 12.5 µM (active).
Take `CC1CC(=O)C2=C(C1)OC(N)=C(C#N)C2c1coc2ccccc2c1=O` (configuration not stated): the max response is -19.2%.
With `CCc1nnc(NC(=O)CSc2nnc(-c3ccccc3O)n2-c2ccc(C)cc2C)s1`, the Potency was 6.27 µM (active).
Still for that read-out and setting: to `CN(C)c1ccc(C=Cc2nccc3ccccc23)cc1` belongs 14 µM (active).
With `CCN(CC)c1ccc2c(c1)OC(N)=C(C#N)C2c1cccnc1` (configuration not stated), the Potency is 15.8 µM (active).
The same measure, in the same setting: next, `CC(C)n1cc(NC(=O)c2cc(-c3ccccc3)on2)cn1`: 5.59 µM (active); `CN(C)c1ccc(/C=C/c2ccnc3ccccc23)cc1`: 20.6 µM (active).
With `Cc1cc(=O)oc2cc(OCC(=O)N3c4ccccc4CC3C)ccc12` (configuration not stated), the Potency was 4.44 µM (active).
On to `COc1ccc(NC(=S)Nc2ncccc2C)c(OC)c1`, for which the max response is -0.005%.
Regarding `CCSC1=N/C(=C\C=C2/Oc3ccccc3N2CC)C(=O)S1`, the Potency is 8.2 µM (active).
For `CC(=O)/C(=C\N(C)C)Sc1ccc(Cl)cc1`, the max response is 12%.
In the case of `Cc1ccc(N2C(=O)c3cccc4c(N5CCN(C)CC5)ccc(c34)C2=O)c2cccnc12`, the Potency is 15.8 µM (active).
Take `CC(=O)Nc1ccc(-c2ccnc3c2CC(C(=O)Nc2cccc(N(C)C)c2)O3)cc1` (configuration not stated): the Potency was 9.94 µM (active).
The same measure, in the same setting: next, `O=[N+]([O-])c1ccc(N/N=C/c2c[nH]c3ccccc23)c(S(=O)(=O)Nc2ccc(Cl)cc2)c1`: 23.1 µM (active).
Same read-out and setting: to `CN(C)CCCNc1cc(N2CCN(C3CCCCC3)CC2)c2noc3c2c1C(=O)c1ccccc1-3` belongs 1.84 µM (active).
With `COc1ccc(NS(=O)(=O)c2cc([N+](=O)[O-])ccc2N/N=C/c2c(C)[nH]c3ccccc23)cc1`, the Potency is 18.4 µM (active).
Turning to `CSCC[C@H](NC(=O)[C@H](Cc1ccccc1)n1c(=O)[nH]c2ccccc2c1=O)C(=O)N1CCC[C@@H]1C(=O)O`, the max response was 6.25%.
For the molecule `O=c1[nH]c2ccccc2n2c(C(F)(F)F)nnc12`, the Potency was 20.6 µM (active).
On the same count and under the same terms, next, `N#C/C(=C/c1ccc(N2CCCCCC2)o1)c1ccc(Cl)cc1`: 2.91 µM (active); `COc1cc(C(=O)c2ccc3c(c2)OCO3)cc(OC)c1OC`: 5.59 µM (active); `COc1cc(OC)c(/C=C/c2ccnc3ccccc23)c(OC)c1`: 7.31 µM (active).
With `CCOC1=C2CN(S(=O)(=O)c3ccc(C)cc3)[C@H](c3cccc4ccccc34)C[C@H]2C(C#N)(C#N)C(C#N)(C#N)C1`, the max response was -20.1%.
Still for that read-out and setting: next, `Cc1ccc(Cc2c(C3CCCCC3)nc3ccc(C)cn23)cc1`: 27.2%.
As for `Cc1ccc(NC(=S)Nc2ccccn2)c(C)c1`, the max response was -5.64%.
